# Compound activity deposited in PubChem BioAssay by National Center for Advancing Translational Sciences (NCATS).
# Hits are enriched below; roughly 8.5% of the tested compounds scored in any of these assays.
# NPSR antag: antagonists of human neuropeptide S receptor cAMP signaling | Q6W5P4 | CHO-NPSR cells, cAMP TR-FRET, antagonist mode | Potency, µM (top dose mostly 38.3 µM), for inactives: top-dose activity change, negative = inhibition, hits mostly inhibitors | 1% of 220,000 active | AID 1461; active means well fitted curve in the direction sought with a large enough effect; inconclusive means small, poorly fitted or top-dose-only effect, or another doubt; inactive means no such curve, though single readings can be large; an effect the other way counts as inactive or inconclusive; further: potency means the concentration at half of the fitted maximal effect; nearly all actives have a fitted effect of over 50% in size
# Target sequence (Q6W5P4 whole entry, looked up): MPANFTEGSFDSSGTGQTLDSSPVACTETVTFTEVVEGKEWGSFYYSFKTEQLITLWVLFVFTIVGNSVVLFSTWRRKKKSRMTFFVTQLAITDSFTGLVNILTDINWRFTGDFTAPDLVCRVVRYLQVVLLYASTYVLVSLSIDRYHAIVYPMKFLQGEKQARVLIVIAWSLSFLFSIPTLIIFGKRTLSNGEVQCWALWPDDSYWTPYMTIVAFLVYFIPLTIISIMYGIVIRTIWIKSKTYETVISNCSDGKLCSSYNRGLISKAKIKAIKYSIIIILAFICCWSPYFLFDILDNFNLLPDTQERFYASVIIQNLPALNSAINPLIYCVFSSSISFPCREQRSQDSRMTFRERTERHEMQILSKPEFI
# ALDH1A1 inh: blocks purified human ALDH1A1 activity; P00352; Purified ALDH1A1, NADH fluorescence, propionaldehyde substrate; Potency, µM (top dose mostly 75.3 µM), for inactives: at the highest dose activity, negative = inhibition, actives largely listed as inhibitors; 7.3% of 220,000 active;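 further: potency means the concentration at half of the fitted maximal effect; plate controls were no enzyme wells and a reference inhibitor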
# Coupling enz: counter-screen for Giardia aldolase inhibitors: coupling enzyme system | 0.67% of 290,000 active | activity change, negative = inhibition, % at 58.2 µM, hits read low | coupling enzyme system counterscreen, AmpLite Red fluorescence; in the data active means activity change below about -30%
#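 Activity here indicates interference with the coupling reaction, not aldolase inhibition. Compounds at 57.5 uM final met coupling enzymes for 10 min at RT; substrate and AmpLite Red detection followed, with a 525/598 nm fluorescence read after 20 min.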
# JMJD2E inh: blocks human JMJD2E demethylase activity; JMJD2E catalytic domain, FDH-coupled NADH fluorescence (FDH is formaldehyde dehydrogenase); 1.6% of 230,000 active; Potency, µM (top dose mostly 57.1 µM), inactives show at the highest dose activity change, negative = inhibition, hits mostly inhibitors;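 further: potency means the concentration at half of the fitted maximal effect; 0% = wells with enzyme and -100% = buffer wells without enzyme; nearly all actives have a fitted effect of over 50% in size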
# Sfp PPTase inh: blocks B. subtilis Sfp PPTase activity; 3.5% of 310,000 active; Biochemical Sfp PPTase activity, qHTS; Q9F4F7; Potency, µM, for inactives: largest response in the series, negative = inhibition, hits mostly inhibitors; AID 1490; active means well fitted curve in the direction sought with a large enough effect; inconclusive means small, poorly fitted or top-dose-only effect, or another doubt; inactive means no such curve, though single readings can be large; an effect the other way counts as inactive or inconclusive;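 further: the enzyme is Sfp with the accession as filed and its product quenches rhodamine fluorescence; potency means the concentration at half of the fitted maximal effect; 0% = enzyme reaction without inhibitor and -100% = no enzyme wells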
#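 After 15 min at room temperature with compound, 15 nM Sfp received 5 uM rhodamine-CoA plus 12.5 uM BHQ-2-ybbR (50 mM Hepes pH 7.6, 10 mM MgCl2). Rate came from the fluorescence difference over 30 min, ex 525/em 598 nm.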
# GoLoco inh red: blocks human Gai1 binding to RGS12 GoLoco peptide, red readout; Potency, µM (series often up to 61.6 µM), for inactives: at the highest dose activity, negative = inhibition, actives largely listed as inhibitors; Gai1:RGS12 GoLoco peptide FP, rhodamine, 10 min; 0.44% of 230,000 active; P63096; active means well fitted inhibition curve with a large enough effect, not every such curve was filed as active; inactive means no such curve, though single readings can be large or run the other way; further: potency means the concentration at half of the fitted maximal effect; nearly all actives have a fitted effect of over 30% in size
# Target sequence (P63096 whole entry, looked up): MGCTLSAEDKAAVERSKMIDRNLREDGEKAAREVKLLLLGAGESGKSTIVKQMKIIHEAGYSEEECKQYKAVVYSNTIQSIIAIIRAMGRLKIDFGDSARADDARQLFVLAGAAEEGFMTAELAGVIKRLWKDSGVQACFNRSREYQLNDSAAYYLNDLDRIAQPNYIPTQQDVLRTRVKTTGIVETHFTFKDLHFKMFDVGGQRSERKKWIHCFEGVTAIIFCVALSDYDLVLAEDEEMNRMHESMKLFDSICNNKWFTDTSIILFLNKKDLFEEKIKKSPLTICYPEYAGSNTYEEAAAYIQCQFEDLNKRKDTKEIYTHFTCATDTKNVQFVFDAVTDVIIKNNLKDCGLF
# * marks the source's active call; other numbers are inactive results; ? = inconclusive; / = no result shown; [ ] = remark or other dose. Unless noted, the call rests on the fitted dose curve; in most records, active means well fitted inhibition curve with a large enough effect (not every such curve was filed as active); inconclusive means small, poorly fitted or top-dose-only effect, or another doubt; inactive means no such curve, though single readings can be large or run the other way. Unless noted, on the % scale 0 is the no-effect control and ±100 the full control effect.
SMILES,NPSR antag,ALDH1A1 inh,Coupling enz,JMJD2E inh,Sfp PPTase inh,GoLoco inh red
CCOc1ccc(-n2c(=S)sc3c(=O)[nH]c(SCC(=O)C(C)(C)C)nc32)cc1,?,7.1µM*,2,-1%,-29%,-1%
CC(=O)Nc1ccc(C(=O)/C=C/c2ccco2)cc1,-2%,?,-5,?,13µM*,15%
Cc1cc(C(=O)c2ccccc2)c(NC(=O)CCl)s1,?,2.5µM*,7,-11%,?,-7%
Cc1ccc(/C=c2\sc3n(c2=O)CN(c2cccc(Br)c2)CN=3)o1,-20%[46.1 µM],20µM*,-14,-21%,20µM*,-24%
CCN1C(=O)/C(=C\c2ccc(-c3cccc(C(=O)OC)c3)o2)SC1=Nc1ccc(C(=O)O)cc1,/,/,11,/,-28%,/
CC(=O)Nc1ccc(S(=O)(=O)NNC(=O)COc2cccc(C)c2)cc1,-3%[46.1 µM],?,3,?,79µM*,3%
S=c1[nH]nc(-c2ccccn2)n1/N=C/c1cccc2ccccc12,-24%,?,-9,?,-12%,20%
CC(=O)N1CCN(CC(=O)Nc2cccc(S(=O)(=O)N3CCCCCC3)c2)CC1,3%,-5%,1,4%,18%,-2%
CCc1cc(=O)oc2c(C)c(OC(C)C(=O)NCCCn3ccnc3)ccc12 (configuration not stated),/,/,-1,/,8%,/
CCC1(c2ccccc2)NC(=S)N(c2ccc(C)cc2)N1 (configuration not stated),6%,?,3,?,50µM*,2%
CCOc1cccc(-c2cc(C(=O)N/N=C/c3cccc(OC)c3O)[nH]n2)c1,/,4%,/,/,/,/
CCc1nc(N2CCCC(C)C2)c2oc3ccccc3c2n1 (configuration not stated),?,?,4,?,45µM*,/
COc1ccc(/C=C/C(=O)OCC(=O)NCc2ccco2)c(OC)c1,-12%,?,2,?,11%,3%
CCn1c(C)[n+](CCOC(C)=O)c2cc(Cl)c(Cl)cc21,4%,2%,4,16µM*,-21%,9%
O=C(CCS(=O)(=O)c1cc(Br)cc2c1N(C(=O)C1CC1)CC2)NCc1ccco1,-13%[46.1 µM],11µM*,-2,9%,?,-1%
CN(CCCNC(=O)C1CCCN(S(=O)(=O)c2cnc[nH]2)C1)c1ccccc1 (configuration not stated),0%[46.1 µM],?,-7,3%,11%,-16%
CCN(CC)S(=O)(=O)c1ccc(N=NC2=C(O)CC(C)(C)CC2=O)cc1,-9%,2.5µM*,2,-2%,-3%,5%
CN1CCC(=NNC(=O)CSCc2ccccc2)CC1,3%[46.1 µM],25µM*,-2,6%,9%,6%
Cc1cc(C)n2nc(SCC(=O)N/N=C/c3cccc(Br)c3)nc2n1,-22%[46.1 µM],-2%,-32*,4%,-12%,-65%
O=C(CNCc1cccs1)Nc1ccc(OC(F)(F)F)cc1,/,/,0,/,-27%,/
Nc1c(C(=O)NCCc2ccccc2)sc2nc(N3CCOCC3)c3c(c12)CCCC3,-44%,?,0,?,22µM*,-6%
N/C(=N\OC(=O)c1ccco1)c1ccccc1,10%[46.1 µM],4%,0,7%,11%,1%
Cc1cc(C)n(CCc2nc(-c3ccco3)cs2)n1,-8%[46.1 µM],7.1µM*,-10,-18%,8.9µM*,6%
O=[N+]([O-])c1ccc(C=Nc2ccc(Cl)c([N+](=O)[O-])c2)s1,-25%,14µM*,-34*,14µM*,-5%,-3%
Cn1c(CNc2ccc(F)cc2)nc2ccccc21,/,/,2,/,14%,/
SMILES,NPSR antag,ALDH1A1 inh,Coupling enz,JMJD2E inh,Sfp PPTase inh,GoLoco inh red
CC(C)(CNC(=O)CC1C(=O)NCCN1Cc1cccc(F)c1F)N1CCOCC1 (configuration not stated),/,/,0,/,15%,/
COC(=O)c1nnc(SC)nc1C(=O)OC,/,2%,-1,0%,-12%,-1%
CCCc1nnc(NC(=O)C2CCN(C(=O)c3ccco3)CC2)s1,/,/,-1,/,-3%,/
Cc1ccc(N2C(=O)c3ccccc3C2C(=O)c2ccc(O)cc2O)cc1 (configuration not stated),-21%,-3%,3,20µM*,?,-9%
C=CCNC(=S)NNc1nc2sc3c(c2c(=O)[nH]1)CC(C)(C)OC3,/,/,1,/,7.1µM*,/
CCOc1ccccc1NC(=O)CN1CCN(Cc2ccccc2)CC1,/,/,-3,/,3%,/
CN1/C(=N\O)c2cccc3cccc1c23,18%[46.1 µM],?,-47*,?,-24%,-5%
CN(C)S(=O)(=O)c1cccc(NC(=O)c2cc3ccccc3o2)c1,-16%[46.1 µM],?,-8,7%,-27%,-5%
O=C(O)c1cccc(-c2ccc(/C=C3/SC(=Nc4ccccc4)N(Cc4cccnc4)C3=O)o2)c1,/,/,6,/,50µM*,/
Brc1ccc(CN2CCN(Cc3c[nH]c4ccccc34)CC2)cc1,/,/,0,/,56µM*,/
CCC(C)n1c(SC(C)C#N)nc2ccccc2c1=O (configuration not stated),-19%[46.1 µM],?,4,1%,12%,2%
COc1ccc(CCNC(=S)NC(=O)c2c(-c3ccccc3Cl)noc2C)cc1OC,58%,/,3,-5%,15%,2%
COc1ccc(NC(=O)CCN2C(=O)c3ccc([N+](=O)[O-])cc3C2=O)c(OC)c1,19%,20µM*,-5,8%,-11%,9%
Cc1[nH][nH]c(=O)c1C(c1ccc(-c2ccc(Cl)c(Cl)c2)o1)c1c(C)[nH][nH]c1=O,-6%[46.1 µM],10µM*,-45*,15%,56µM*,12%
Cc1ccc(C)n1-c1ccc(C(=O)NN)s1,-8%,14µM*,1,?,14%,13%
CN1CCN(C(=O)c2ccc3c(=O)n(Cc4ccco4)c(=S)[nH]c3c2)CC1,-10%[46.1 µM],?,1,-2%,-5%,7%
Cc1c(NC(=S)N/N=C/c2ccc([N+](=O)[O-])cc2O)c(=O)n(-c2ccccc2)n1C,6%,/,2,10µM*,31%,0%
COc1ccc(-c2nc(C#N)c(N3CCc4ccccc4C3)o2)cc1OC,?,?,/,?,4%,4%
COc1cccc(-c2oc3ccccc3c(=O)c2O)c1,/,-11%,-1,?,-11%,8%
O=CN(Cc1ccco1)C1(C(=O)NC2CCCCC2)CCCCC1,-12%[46.1 µM],14µM*,4,9%,13%,4%
CCC(Oc1ccc(Br)cc1)C(=O)N1CCN(c2ncccn2)CC1 (configuration not stated),/,/,/,/,1%,/
